Test results: PubChem BioAssay AID602428 (Sanford-Burnham Center for Chemical Genomics, 2012)
Out of some 2,500 compounds screened, about 980 (39%) were called active.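 The calls were made as follows: active = mean inhibition at 5 µM reaching about 45% (limit read from the data); inactive = the rest.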 The entries come from a sample that favours actives as a whole.

Assay: blockers of Gli reporter signaling – single concentration, luciferase luminescence, Sufu-KO-LIGHT cells, confirmation (AID 602428);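 also: plate controls were DMSO-treated cells for no effect and wells lacking cells for full effect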
Details: at 5 µM, stronger effect = higher value

Compound | inhibition
CCOc1cccc(=NC2CCCCC2)c2c(C)[nH]c(C)c12 | 86.4% (active)
